Measured values reported in paper PMC4336329 (PLoS ONE, 2015).
The campaign covered roughly 310,000 compounds. About 2,200 (0.71%) showed an effect of 50% or more. The effect is printed as a negative number. Only a selection was taken, and strong results are over-represented in it overall.

Target: human ether-à-go-go-related gene (hERG) potassium channel (human, UniProt Q12809)
Test: primary screen, population patch clamp on CHO cells stably expressing hERG; higher = less effect of the substance

Chain of human ether-à-go-go-related gene (hERG) potassium channel (Q12809 whole entry, looked up): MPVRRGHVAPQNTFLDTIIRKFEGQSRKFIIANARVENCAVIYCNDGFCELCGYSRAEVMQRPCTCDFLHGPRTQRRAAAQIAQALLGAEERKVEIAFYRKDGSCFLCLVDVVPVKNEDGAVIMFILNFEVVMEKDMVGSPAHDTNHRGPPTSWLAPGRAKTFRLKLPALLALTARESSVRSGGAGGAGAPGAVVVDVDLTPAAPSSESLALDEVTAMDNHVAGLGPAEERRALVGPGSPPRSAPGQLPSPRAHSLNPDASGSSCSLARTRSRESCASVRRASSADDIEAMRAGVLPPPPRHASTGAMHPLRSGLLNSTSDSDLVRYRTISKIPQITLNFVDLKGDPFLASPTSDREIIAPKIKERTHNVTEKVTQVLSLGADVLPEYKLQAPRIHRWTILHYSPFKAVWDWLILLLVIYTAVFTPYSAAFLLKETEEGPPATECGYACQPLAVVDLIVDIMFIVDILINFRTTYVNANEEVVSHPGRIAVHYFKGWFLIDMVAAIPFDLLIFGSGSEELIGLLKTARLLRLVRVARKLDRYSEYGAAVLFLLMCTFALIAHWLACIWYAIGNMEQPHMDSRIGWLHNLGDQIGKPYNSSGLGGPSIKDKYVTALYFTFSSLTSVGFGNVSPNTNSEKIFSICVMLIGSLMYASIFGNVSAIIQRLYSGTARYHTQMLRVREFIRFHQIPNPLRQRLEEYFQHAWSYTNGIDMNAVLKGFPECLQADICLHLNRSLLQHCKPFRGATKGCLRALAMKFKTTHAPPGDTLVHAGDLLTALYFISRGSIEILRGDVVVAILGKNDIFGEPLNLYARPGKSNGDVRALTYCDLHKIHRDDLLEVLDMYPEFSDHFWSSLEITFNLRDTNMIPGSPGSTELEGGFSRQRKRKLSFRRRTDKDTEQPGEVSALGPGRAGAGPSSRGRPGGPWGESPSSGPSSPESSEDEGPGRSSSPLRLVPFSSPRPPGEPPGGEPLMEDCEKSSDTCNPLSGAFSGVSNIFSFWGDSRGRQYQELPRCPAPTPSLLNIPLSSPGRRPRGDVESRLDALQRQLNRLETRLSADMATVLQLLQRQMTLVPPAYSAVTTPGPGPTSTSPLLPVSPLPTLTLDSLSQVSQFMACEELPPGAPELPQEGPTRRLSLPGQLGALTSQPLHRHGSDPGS

SMILES | hERG current change (%, negative = inhibition) at 1uM
CCN(CC)CC(O)CN(c1ccccc1)S(=O)(=O)c1ccc2ccccc2c1.Cl (stereo not drawn) | -78.5%
CC1(C)C(=O)C2(CCCCC2)C(=O)OC1C(=O)c1ccccc1 (stereo not drawn) | 6.81%
Cc1ccc(-c2cc(C(=O)N3CCN(C(=O)c4ccco4)CC3)[nH]n2)cc1C | 14.4%
CCOC(=O)c1c(NC(=O)c2ccc(S(=O)(=O)N3CCOCC3)cc2)sc2c1CC(C)(C)NC2(C)C | 11.9%
CCn1cc(/C=C/C(=O)Nc2c(C)nn(Cc3ccccc3C)c2C)cn1 | 15.5%
Cc1cc(C)c([C@@H]2C[C@H]3CN(C4CCCC4)C(=O)[C@]34CCCN24)c(-n2cccn2)c1 | -71.7%
CCNc1nc2nc3ccc(C)cn3c(=O)c2cc1C(=O)NCC1CCCO1 (stereo not drawn) | -31.2%
COc1ccccc1C(=O)Nc1ccnn1C1CCN(C(C)CSC)CC1 (stereo not drawn) | -10.6%
COc1ccc(-c2[nH]c(-c3ccc(C)cc3)nc2SCC(=O)Nc2nccs2)cc1 | 21.6%
Cc1cnc(CN(C)C(=O)CC2C(=O)NCCN2Cc2cccc(F)c2F)[nH]1 (stereo not drawn) | 11.2%
C=CCNc1nc(C(=O)OCC(=O)Nc2cc(S(C)(=O)=O)ccc2Cl)cs1 | 4.15%
CCN(CC)c1ccc(/C=N/NC(=S)NC)c(O)c1 | 4.81%
CC1(C)CC(=O)CC2(C1)NCC(c1ccccc1)c1c2[nH]c2ccccc12.Cl (stereo not drawn) | -83.4%
O=C(CN(C(=O)CCC(=O)Nc1nccs1)c1ccc2c(c1)OCO2)NCc1ccc(F)cc1 | 9.89%
O=C(O)Cn1nc2c3c(cccc3c1=O)-c1ccccc1-2 | 8.49%
CC(=O)c1ccc2c(c1)OCCOCCOCCOCCO2 | -3.2%
Cc1cccc(OCC(=O)N2CCN(Cc3ccncc3)CC2)c1.O=C(O)C(=O)O | 10.2%
O=C(Nc1nccs1)c1nc[nH]c1C(=O)N1CCc2ccccc2C1 | 3.14%
C[C@@H]1CN(Cc2nc(Cc3ccccc3F)no2)C[C@H](C)O1 | 8.68%

SMILES | hERG current change (%, negative = inhibition) at 1uM
CCOC(=O)C1(CCc2ccccc2)CCN(C(=O)C2CCOCC2)CC1 | -21.2%
CS(=O)(=O)N(CC(=O)Nc1cccc(F)c1)Cc1ccccc1 | 20.1%
Cc1ccc(CNC(=O)c2cc3c(=O)n4ccccc4nc3n(CC3CCCO3)c2=N)cc1 (stereo not drawn) | -85.7%
O=C1NC(=O)C(CCc2ccncc2)(CCc2ccncc2)C(=O)N1CCc1ccccc1 | -23.1%
COc1ccc(OCC(O)Cn2c(=N)n(CCN3CCOCC3)c3ccccc32)cc1.Cl (stereo not drawn) | -10.5%
OCCC1CN(Cc2cccc3nonc23)CCN1Cc1ccsc1 (stereo not drawn) | -15.7%
COc1ccc(N2CCN(C(=O)c3cc(=O)c4cc(Cl)ccc4o3)CC2)cc1 | -81.5%
COC(=O)C1=CN(Cc2ccc(OC)c(OC)c2)C=C(C(=O)OC)C1c1ccc(F)cc1 | 4.21%
COc1ccccc1CNC(=O)C1(c2ccc(Cl)cc2)CC1 | 0.547%
COc1ccc(-c2nc(CN3CCCCC3CCc3ccccn3)c(C)o2)cc1 (stereo not drawn) | -79.4%
CSc1nnc2c3ccccc3n(Cc3ccccc3)c2n1 | 19.2%
OC(COc1ccc2c(c1)CCC2)CN1CCN(c2ccccc2F)CC1 (stereo not drawn) | 5.87%
CC(C(=O)NC(N)=O)N1C(=O)NC(c2ccccc2)(c2ccccc2)C1=O (stereo not drawn) | -0.156%
O=C1CC2(CCN(C(=O)c3cccc([N+](=O)[O-])c3)CC2)Oc2ccccc21 | -66.7%
CCN(C(=O)CSc1nc2cc(C(=O)OC)ccc2c(=O)n1Cc1ccco1)c1cccc(C)c1 | 7.87%
S=c1[nH]ncn1/N=C/c1ccccc1 | 14.4%
O=S(=O)(NC1CCCCCCC1)c1ccc(F)cc1 | 12.2%
Cc1ccc(OCC(=O)N2CCN(C(=O)c3ccc([N+](=O)[O-])cc3)CC2)cc1 | -19.5%
CCCCN1C(=O)C(=O)N(CC(=O)NC2CCCc3ccccc32)C1=O (stereo not drawn) | 8.35%

SMILES | hERG current change (%, negative = inhibition) at 1uM
CC1(C)CC(NC(=O)COc2ccc3ccc(=O)oc3c2)CC(C)(C)N1 | 13.6%
COc1ccccc1Nc1nc(N)nc(CN2CCc3ccccc3C2)n1 | -2.7%
CN1CCN(CCCNC(=O)c2ccc(CSCc3cccc(Cl)c3)o2)CC1 | 1.54%
COc1cccc(NC(=O)CN2CCN(CC(=O)Nc3ccccc3Cl)CC2)c1 | -21.1%
CC(/C=N/NC(=O)c1cc(-c2ccncc2)nc2ccccc12)=C\c1ccco1 | 0.477%
O=C1OC(c2ccc(Cl)cc2)/C(=C(/O)c2ccccc2)C1=O (stereo not drawn) | 2.03%
Cc1cc(NC(=O)c2ccc(F)cc2)n(-c2ccccc2)n1 | -75.3%
O=C(CN1CCCCCC1)Nc1ccc(Cl)cc1F | 14.6%
O=C(c1ccc(F)cc1)C1CCN(Cc2cn[nH]c2-c2ccc(F)cc2)CC1 | -78.9%
CCN(C(=O)CSc1nnc(NC2CCCCC2)s1)C1CCS(=O)(=O)C1 (stereo not drawn) | 2.2%
O=C(c1ccccc1)c1ccc(NCCCn2ccnc2)c([N+](=O)[O-])c1 | -65.4%
CCOC(=O)C1(CCc2ccccc2)CCN(Cc2cccc3nccnc23)CC1 | -19.3%
CC(C)C[C@@H](COc1ccccc1)N1CCN(CC(C)C)CCC1=O | -21.2%
NC(=S)Nc1cccc2cc3ccccc3cc12 | 0.594%
Cc1ccc(C(=O)N/C(=C\c2ccc(-c3ccc(Br)cc3)o2)C(=O)NC2CCS(=O)(=O)C2)cc1 (stereo not drawn) | 7.85%
CCn1c2ccc(F)cc2c2nc3ccccc3nc21 | 10.2%
Cc1ccc(-n2ncc3c2CC(C)(C)CC3NC(=O)c2cc[n+]([O-])cc2)cc1 (stereo not drawn) | -62.7%
COc1ccc(CNC(=O)C2(CC3CC(c4ccccc4)=NO3)CCN(C(=O)C3CCCC3)CC2)cc1 (stereo not drawn) | -67.1%
O=C(NCC(c1ccco1)N1CCCC1)c1ccccc1Sc1ccc(C(F)(F)F)cc1[N+](=O)[O-] (stereo not drawn) | 4.07%
